Only some compounds are listed: those with a hit (about 1.8% of all), similar ones and a draw of the others.
KLF5 inhibitor = kruppel-like factor 5 inhibition. 290,000 compounds, 0.23% hits. DLD-1 KLF5 promoter-luciferase reporter, luminescence. inhibition, % at 5 µM;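 active = inhibition above a per-plate limit of that plate's mean compound inhibition plus 3 SD, cut at about 60% in these data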;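 also: 0% = DMSO wells and 100% = LY294002 at 200 µM; higher means less KLF5 promoter-driven luciferase light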
Ba/F3 V617F tox = lowers viability of Ba/F3 cells expressing EpoR and JAK2V617F. ATP luminescence. inhibition, % at 5.6 µM. 220,000 compounds, 1.1% hits;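 active = inhibition above the campaign mean plus 3 SD over all tested compounds, cut at about 24% in these data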;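 also: cytokine-independent growth of Ba/F3 cells driven by EpoR plus mutant JAK2; 0% = DMSO-treated cells and 100% = JAK inhibitor I control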
IEC-6 tox-1 = counter-screen for KLF5 inhibitors: cytotoxicity in IEC-6 cells. IEC-6 cytotoxicity, luminescence viability. inhibition, % at 5 µM. 290,000 compounds, 0.78% hits. AID 1825;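 also: 0% = plate median of test compound wells and 100% = cytotoxic reference compound wells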
BaF3 tox = reduces parental Ba/F3 cell viability, JAK2V617F counter-screen. CellTiter-Glo ATP luminescence. inhibition, % at 5.6 µM. 220,000 compounds, 1.1% hits. AID 1486;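 active = inhibition above a per-campaign cutoff, the mean inhibition of all tested compounds plus 3 SD, cut at about 27% in these data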;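 also: 0% = DMSO wells and 100% = JAK Inhibitor I control wells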
APP transl inh = APP translation inhibition; SH-SY5Y APP 5'UTR-luciferase reporter, luminescence; inhibition, % at 2 µM; 190,000 compounds, 0.82% hits; AID 1285;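 active = inhibition above a set limit, derived from the sample mean plus 3 SD, cut at about 45% in these data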
KLF5 inh confirm = confirmation of KLF5 inhibitors | 610 compounds, 79% hits | AID 1834 | DLD-1 KLF5 promoter firefly luciferase reporter, luminescence | shares compounds with KLF5 inhibitor | inhibition, % at 4 µM;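 active = inhibition above a set limit taken from the earlier primary screen, cut at about 63% in these data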;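 also: 0% = DMSO wells and 100% = LY294002 at 200 µM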
IEC-6 tox-2 = kills rat IEC-6 cells in KLF5 counter-screen. shares compounds with KLF5 inhibitor. IEC-6 rat intestinal cells, viability luminescence. inhibition, % at 4 µM. 610 compounds, 56% hits; in the data active = inhibition above about 23%;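 also: cells exposed to compounds for 48 hours before viability read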
IEC-6 tox confirm = IEC-6 cytotoxicity, confirmation assay; shares compounds with IEC-6 tox-1; IEC-6 rat intestinal epithelial viability, luminescence; inhibition, % at 5 µM; 1,900 compounds, 63% hits; AID 1907;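 also: 0% = vehicle and 100% = reference cytotoxic drug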
An asterisk follows results filed as active; . = no result given. Rule as the data show it, unless noted: active = inhibition above about 22%; inactive = the rest.

SMILES | KLF5 inhibitor | Ba/F3 V617F tox | IEC-6 tox-1 | BaF3 tox | APP transl inh | IEC-6 tox confirm | others
Cc1c(CCC(=O)NCCCn2ccnc2)c(=O)oc2c(C)c3oc4c(c3cc12)CCCC4 | -17.5 | . | 1.6 | . | . | .
COc1cc(C(=O)N2CCN(c3cccc(C)c3C)CC2)cc(OC)c1OC | 71.5* | 69.7* | 81.7* | 70.7* | 94.6* | 58.1* | KLF5 inh confirm=75.0*;IEC-6 tox-2=59.5*
COc1cc(C(=O)N/N=C/C2CC=CCC2)cc(OC)c1OC (stereo unspecified) | 64.3* | 83.0* | 89.8* | 79.3* | 93.0* | -0.3 | KLF5 inh confirm=-13.3;IEC-6 tox-2=-5.8
CCCC(=O)NC(c1ccc(Cl)cc1)c1ccc2cccnc2c1O (stereo unspecified) | 78.1* | . | 40.5* | . | . | 66.9* | KLF5 inh confirm=82.2*;IEC-6 tox-2=77.4*
Cc1ccccc1NC1=NC(C)(C)N=C(N)N1 | -14.1 | -3.4 | 4.6 | -0.9 | -13.9 | .
CC[n+]1c(/C=C2\Sc3ccccc3N2C)ccc2cccc(C)c21 | 68.3* | 101.9* | 70.7* | 104.1* | 51.9* | 63.8* | KLF5 inh confirm=114.9*;IEC-6 tox-2=55.5*
CC(=O)Nc1ccc2c(c1)C(=O)c1ccccc1C2=O | -152.1 | 3.1 | 1.7 | 10.6 | -185.8 | .
COc1cc2c(c(OC)c1OC)-c1ccc(OC)c(=O)cc1C(NC(C)=O)CC2 (stereo unspecified) | 71.5* | . | 94.2* | . | . | 80.1* | KLF5 inh confirm=87.8*;IEC-6 tox-2=82.3*
Cc1[nH]c2ccccc2c1/C=N/Nc1nc(Nc2ccc(F)cc2)nc(N2CCOCC2)n1 | 17.7 | 0.2 | 56.0* | 10.0 | 12.6 | 96.2*
CCc1ccc(NC(=O)Cn2cccc2)cc1 | -36.1 | 2.5 | 5.1 | 1.6 | 18.6 | .
COc1cc2c(cc1OC)C(C)N(C(=O)Nc1cc(C)cc(C)c1)CC2 (stereo unspecified) | 63.1* | . | 75.8* | . | . | 55.4* | KLF5 inh confirm=80.2*;IEC-6 tox-2=54.7*
O=C(Cn1cnc2ccccc2c1=O)Nc1ccc(N2CCOCC2)cc1 | 5.2 | -0.2 | -6.4 | 6.5 | -0.1 | .
CCCCOc1cccc(C(=O)N(Cc2ccccc2)C2CCS(=O)(=O)C2)c1 (stereo unspecified) | -7.7 | . | 4.2 | . | . | .
CCOc1ccc2c(c1)C(C)=CC(C)(C)N2S(=O)(=O)c1ccc(C)cc1 | 67.9* | 78.8* | 89.8* | 76.9* | 95.1* | 59.4* | KLF5 inh confirm=90.7*;IEC-6 tox-2=54.5*
Cc1c(Cl)c([N+](=O)[O-])nn1CCCC(=O)NC1CCCCC1 | -8.9 | 0.4 | -3.1 | 6.9 | -21.8 | .
CN(C)c1ccc(/C=C(\C#N)C(=O)c2ccccc2)cc1 | 1.3 | -0.3 | 5.5 | 1.4 | . | .
COc1cccc(C(=O)Nc2ccc(N3CCN(C(=O)c4cccs4)CC3)cc2)c1 | 63.4* | . | 77.3* | . | . | 34.5* | KLF5 inh confirm=55.7;IEC-6 tox-2=35.1*
COc1ccccc1NC(=O)Cc1nnc(SCC(=O)c2ccccc2)n1C | 1.2 | . | -0.9 | . | . | .
CCN1CCN(c2ccc(NC(=O)c3ccc(Br)o3)cc2)CC1 | -93.3 | . | -3.4 | . | . | .
O=C(N/N=C/c1cccc(Oc2ccccc2)c1)c1ccccc1F | 64.0* | . | 28.5* | . | . | 21.0 | KLF5 inh confirm=66.1*;IEC-6 tox-2=1.7
O=C1CCCN1c1ccc(S(=O)(=O)Nc2ccc3c(c2)OCCO3)cc1 | 77.7* | 82.2* | 78.6* | 72.7* | 38.9 | 49.9* | KLF5 inh confirm=70.3*;IEC-6 tox-2=40.9*
COc1ccc(CN2CCNC(=O)C2CC(=O)NCc2csc(C)n2)c(F)c1 (stereo unspecified) | -10.3 | . | 2.6 | . | . | .
CCN(c1cccc(C)c1)S(=O)(=O)c1ccc(-c2cc(C)no2)s1 | 72.0* | . | 66.7* | . | . | 37.0* | KLF5 inh confirm=59.4;IEC-6 tox-2=37.2*
Cn1c(-c2ccccn2)[n+](C)c2ccccc21 | -37.0 | 7.5 | -0.4 | 16.9 | -0.8 | .
CN(C)c1ncnc2c1ncn2C1OC(CO)C(O)C1O (stereo unspecified) | 65.1* | 7.6 | 50.9* | 13.2 | 39.6 | 70.6* | KLF5 inh confirm=70.1*;IEC-6 tox-2=48.1*
SMILES | KLF5 inhibitor | Ba/F3 V617F tox | IEC-6 tox-1 | BaF3 tox | APP transl inh | IEC-6 tox confirm | others
Cc1ccc(S(=O)(=O)N2CCC(C(=O)NC3CC(C)(C)NC(C)(C)C3)CC2)cc1C | -1.4 | . | -0.4 | . | . | .
Cc1ccc(-c2csc(NC(=O)c3ccc(C)o3)n2)cc1 | -6.3 | 1.7 | -6.7 | 5.0 | -12.9 | .
COc1cc(OC)cc(C(=O)NCCCN2CCN(CCCNC(=O)c3cc(OC)cc(OC)c3)CC2)c1 | -11.3 | -4.3 | -3.3 | 3.3 | -8.4 | .
COc1ccc(S(=O)Cc2ccc(C(=O)N3CCN(c4cccc(C)c4C)CC3)o2)cc1 (stereo unspecified) | 24.6 | . | 31.9* | . | . | 37.4*
O=C(c1ccc(N2CCN(C(=O)c3ccc(F)cc3F)CC2)cc1)c1cccc(F)c1 | -35.5 | . | 5.8 | . | . | .
COc1cc(C2=NOC(C(=O)NCc3ccco3)C2)cc(OC)c1OC (stereo unspecified) | 27.0 | 43.5* | 25.5* | 51.0* | 6.3 | 43.6*
O=C(NCc1ccccc1)C1=C[C@@H](c2csc3ccccc23)C[C@@H](OCCCCO)O1 | 70.0* | 25.4* | 30.5* | 57.3* | 8.6 | 15.9 | KLF5 inh confirm=60.7;IEC-6 tox-2=6.6
Cc1ccc(Nc2nc(-c3c(C)nc4ncccn34)cs2)cc1 | 73.4* | 76.3* | 89.8* | 77.9* | 94.8* | 59.4* | KLF5 inh confirm=78.7*;IEC-6 tox-2=72.6*
CSc1nc(-c2ccc(C)cc2)nc(C(Cl)Cl)n1 | -18.2 | 3.6 | -5.8 | 5.1 | 3.1 | .
O=C(Nc1ccc(Cc2ccncc2)cc1)c1cc(F)c(F)cc1Cl | -15.1 | 1.6 | 31.2* | 1.9 | -5.5 | 48.4*
Cc1cc(C)c(/C=N/NC(=O)c2nnn(-c3nonc3N)c2CN2CCC(C)CC2)c(C)c1 | -5.5 | . | -4.7 | . | . | .
CC(=O)C1=C(O)C(=O)N(c2ccc(Br)cc2)C1c1ccccc1[N+](=O)[O-] (stereo unspecified) | -38.2 | . | 5.2 | . | . | .
C(=C\c1ccccc1)/CSc1nnc(-c2ccncc2)n1Cc1ccco1 | -5.9 | 3.3 | 6.7 | 4.1 | -13.1 | .
CC(=O)c1ccc(N2CCN(C(=S)Nc3ccc(Oc4ccccc4)cc3)CC2)cc1 | 21.9 | 0.7 | 4.2 | 1.2 | -3.8 | .
Cc1ccc(Cl)cc1NC(=S)N/N=C/c1cccc2ccccc12 | 45.0 | 77.8* | 78.6* | 76.5* | . | 66.8*
CCn1c(=O)c(=O)[nH]c2cc(C(=O)NC(C)c3ccc(S(N)(=O)=O)cc3)ccc21 (stereo unspecified) | -5.8 | . | 1.1 | . | . | .
Cc1cc(C)cc(CC2CC(=O)N(c3ccc([N+](=O)[O-])cc3)C2=O)c1 (stereo unspecified) | -34.1 | . | -3.0 | . | . | .
O=C(C[N+]1(CC#Cc2ccccc2)CCOCC1)c1ccc(Cl)cc1 | 0.6 | 5.8 | 8.6 | 5.1 | -26.8 | .
O=C(Nc1ccc(NC(=O)N2CCN(c3ccccc3O)CC2)cc1)N1CCN(c2ccccc2O)CC1 | -15.6 | . | 1.0 | . | . | .
Cc1ccc2nc(-c3ccc4c(c3)OCCO4)cn2c1 | 103.2* | 81.4* | 75.2* | 79.3* | . | 60.6* | KLF5 inh confirm=106.1*;IEC-6 tox-2=57.1*
O=C(Nc1ccc(N2CCCC2)c(Cl)c1)c1ccco1 | -149.4 | 4.5 | -3.1 | 4.5 | -211.1 | .
COc1cccc(C(=O)Nc2sc3c(c2C#N)CCN(C(C)=O)C3)c1 | 73.5* | 76.0* | 77.0* | 80.6* | 92.4* | 26.2* | KLF5 inh confirm=79.0*;IEC-6 tox-2=56.0*
Cc1ccc2cccc(NS(=O)(=O)c3ccccc3)c2n1 | -1.0 | . | 99.4* | . | . | 100.4*
O=C(C#Cc1ccccc1)c1ccco1 | 53.7 | . | 100.8* | . | . | 28.4*
O=C(NC(Nc1nc2ccc([N+](=O)[O-])cc2s1)(C(F)(F)F)C(F)(F)F)c1ccccc1Cl | 76.8* | 100.1* | 76.2* | 81.0* | 65.9* | 96.9* | KLF5 inh confirm=87.0*;IEC-6 tox-2=90.5*

Bioassay records from PubChem.
